The results in this text go back to PubChem BioAssay (NCI).

This is part of a sample that, as a whole, favours compounds with a hit. Of some 83,000 tested, about 20% had one in any assay.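 A percent growth of 40 corresponds to 60% growth inhibition; 0 means no net growth; -100 means all cells died. Active threshold: below 10.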 Active and inactive are the calls of the source.

One test relates to SK-MEL-28 melanoma. In words: NCI-60 one-dose screen, 48 h (100 = growth as untreated, 0 = no growth, -100 = all killed). To be noted: 10 µM unless noted.
As to `c1cnc2ccc3ncccc3c2c1`, the growth is 85.5% (inactive).

For the compound `CCCCCCCCCCSc1ncnc2nc[nH]c12`, the growth was 116% (inactive).

On to `Clc1ccc2c(Nc3ccc4oc(NCCN5CCCC5)nc4c3)ccnc2c1`, for which the growth was 89.6% (inactive).

Take `CCN(CC)CCCNCCCNc1cc(OC)cc2cccnc12`: the growth was 99.4% (inactive).

Consider `CCCCCCCCCCCCNc1ncnc2[nH]ncc12`, for which the growth is 100% (inactive).

Regarding `CCCCCCCC/C=C/CCCCCCCC1=NC(C)(C)CN1CCO`, the growth is -68.4% (active).

Take `O=C(CN1CCCCC1)Sc1nnc2sc3ccccc3n12`: the growth was 120% (inactive).

With `c1cncc(CNc2ccccc2-c2nnc(Nc3ccc4c(c3)OCO4)o2)c1`, the growth was 43.7% (inactive).

As for `CC(=O)NC1(C(=O)O)CCCC1`, the growth is 88.6% (inactive).

Turning to `CCCCCCCCCCCCCCCCN=C(CC(=O)O)C(=O)O`, the growth was 103% (inactive).

Turning to `c1ccc(N2CCN(c3nncc4ccccc34)CC2)nc1`, the growth was 108% (inactive).

For the compound `O=c1[nH]c(Cl)nc2c1cnn2-c1ccccc1`, the growth is 70.7% (inactive).

Consider `ClC1=C(Cl)C(Cl)=C(Cl)C1=C/C=C/c1ccccc1`, for which the growth was -74.1% (active).

As for `CN(CC(=O)N(Cc1ccc(C2CCCCC2)cc1)c1ccc(C(=O)O)cc1)S(=O)(=O)c1c(F)c(F)c(F)c(F)c1F`, the growth was -51.8% (active).

Take `COc1ccc(C2CC(c3cccc(Nc4ccnc5cc(Cl)ccc45)c3)=NN2C=O)cc1` (centres undefined): the growth is 62.4% (inactive).

With `CCCCCCCCCCCCCCCCCC1=NC(C)(C)CN1CCO`, the growth was -78% (active).

As to `COc1ccc(CCN2CCCN3C2=Nc2ccccc2S3(=O)=O)cc1`, the growth was 62.5% (inactive).

`CCOC(=O)c1cc(-c2cccnc2)nc2c(Cl)cc(Cl)cc12`: the growth was 129% (inactive).

With `CCC(C)(C)C(=O)O[C@H]1C[C@@H](C)C=C2C=C[C@H](C)[C@H](CC[C@@H]3C[C@@H](O)CC(=O)O3)[C@H]21`, the growth is 62.3% (inactive).

In the case of `O=C1C(=O)c2ccc(Br)cc2-c2cc(Br)ccc21`, the growth was 76.7% (inactive).

`CCOC(=O)c1c(C)c(C(=O)OCC)n(C)c1C`: the growth is 116% (inactive).

On to `COc1ncc(-c2ccc3nccc(C#CCN4CCN(S(C)(=O)=O)CC4)c3c2)cc1NS(=O)(=O)c1ccc(F)cc1F`, for which the growth is 3.79% (active).

On to `COc1ccc2c3c(c(OCCCN(C)C)nc2c1)-c1ccc(Cl)cc1C3=O`, for which the growth is -74.2% (active).

For the compound `CC1=CC(=O)C(C(C)=Nc2ccccc2Cl)C(=O)O1` (centres undefined), the growth was 105% (inactive).

With `C=C(C[C@](O)(C(=O)/C=C/c1ccc(Cl)cc1)C(=O)OC)c1ccccc1`, the growth was 95.4% (inactive).

In the case of `Nc1ccc(C2=Nc3cccc4cccc(c34)S2)cc1`, the growth was 111% (inactive).

As to `COc1cc(C2CC(c3ccc(C)cc3)=NN2C(C)=O)ccc1Oc1ccnc2cc(Cl)ccc12` (centres undefined), the growth is 108% (inactive).

As to `CSc1ncc2ncn(C3OC(CO)C(O)C3O)c2n1` (centres undefined), the growth is 115% (inactive).

Take `COc1ccc2nc3cc(Cl)ccc3c(Nc3cc(C(C)C)c(O)cc3C)c2c1`: the growth was 71.4% (inactive).

As to `O=C(Nc1ccc(Cl)cc1Cl)Nc1ccc(-c2cccnc2)cc1N1CCC(CO)CC1`, the growth is 46.6% (inactive).

`COc1ccc2c(c1)C(=O)c1c-2c(OCCCN(C)C)nc2cc(Br)ccc12`: the growth is -48.6% (active).

As for `CC(O)c1nc2c(c(=O)n(C)c(=O)n2C)n1C` (centres undefined), the growth was 126% (inactive).

Take `COc1cc(Oc2cc(-c3cccnc3)ccc2NC(=O)Nc2ccc(F)cc2F)cc(OC)c1OC`: the growth is 119% (inactive).

Consider `O=C(/C=C/c1ccccc1Cl)c1ccc(O)cc1`, for which the growth was 96.1% (inactive).

On to `CN1CCN(Cc2ccc(NC(=O)c3[nH]ncc3Nc3ccnc4ccnn34)cc2)CC1`, for which the growth is 65.6% (inactive).

In the case of `Cc1cc(C(C)(C)c2cc(C)c(O)c(CN(C)C)c2)cc(CN(C)C)c1O`, the growth was 79.2% (inactive).

Regarding `N#Cc1c(N)[nH]c(S)c1C#N`, the growth is 113% (inactive).

In another test the test system is SK-MEL-2 melanoma. The description is as above. To be noted: 10 µM unless noted.
Regarding `CCCCCCCCCCSc1ncnc2nc[nH]c12`, the growth is 101% (inactive).

Take `Clc1ccc2c(Nc3ccc4oc(NCCN5CCCC5)nc4c3)ccnc2c1`: the growth is 105% (inactive).

As to `CCN(CC)CCCNCCCNc1cc(OC)cc2cccnc12`, the growth is 101% (inactive).

With `CCCCCCCCCCCCNc1ncnc2[nH]ncc12`, the growth was 85.9% (inactive).

For `CCCCCCCC/C=C/CCCCCCCC1=NC(C)(C)CN1CCO`, the growth was -44.4% (active).

Regarding `O=C(CN1CCCCC1)Sc1nnc2sc3ccccc3n12`, the growth is 109% (inactive).

With `c1cncc(CNc2ccccc2-c2nnc(Nc3ccc4c(c3)OCO4)o2)c1`, the growth is 65.8% (inactive).

Regarding `CCCCCCCCCCCCCCCCN=C(CC(=O)O)C(=O)O`, the growth is 92.8% (inactive).

Regarding `c1ccc(N2CCN(c3nncc4ccccc34)CC2)nc1`, the growth is 103% (inactive).

In the case of `COc1ccc(C2CC(c3cccc(Nc4ccnc5cc(Cl)ccc45)c3)=NN2C=O)cc1` (centres undefined), the growth is -9.66% (active).

As to `CCCCCCCCCCCCCCCCCC1=NC(C)(C)CN1CCO`, the growth is -66.2% (active).

On to `CCC(C)(C)C(=O)O[C@H]1C[C@@H](C)C=C2C=C[C@H](C)[C@H](CC[C@@H]3C[C@@H](O)CC(=O)O3)[C@H]21`, for which the growth was 26.3% (inactive).

As to `O=C1C(=O)c2ccc(Br)cc2-c2cc(Br)ccc21`, the growth was 87.7% (inactive).

As to `COc1ncc(-c2ccc3nccc(C#CCN4CCN(S(C)(=O)=O)CC4)c3c2)cc1NS(=O)(=O)c1ccc(F)cc1F`, the growth is 0.951% (active).

As to `C=C(C[C@](O)(C(=O)/C=C/c1ccc(Cl)cc1)C(=O)OC)c1ccccc1`, the growth was 102% (inactive).

Regarding `Nc1ccc(C2=Nc3cccc4cccc(c34)S2)cc1`, the growth was 87.5% (inactive).

Consider `COc1cc(C2CC(c3ccc(C)cc3)=NN2C(C)=O)ccc1Oc1ccnc2cc(Cl)ccc12` (centres undefined), for which the growth was 60.6% (inactive).

As for `O=C(Nc1ccc(Cl)cc1Cl)Nc1ccc(-c2cccnc2)cc1N1CCC(CO)CC1`, the growth is 34.9% (inactive).

Take `COc1ccc2c(c1)C(=O)c1c-2c(OCCCN(C)C)nc2cc(Br)ccc12`: the growth is 97.7% (inactive).

In the case of `CN1CCN(Cc2ccc(NC(=O)c3[nH]ncc3Nc3ccnc4ccnn34)cc2)CC1`, the growth was 60.6% (inactive).

As to `Cc1cc(C(C)(C)c2cc(C)c(O)c(CN(C)C)c2)cc(CN(C)C)c1O`, the growth is 101% (inactive).

As to `N#Cc1c(N)[nH]c(S)c1C#N`, the growth is 92% (inactive).
